# Measurements reported in PubChem BioAssay AID1159580 (chemical genetic matrix, 2015).
# The whole screen tested about 5,500 compounds, of which about 2,000 (36%) were called active. Inconclusive results (about 18%) are left out. The list shows a part of the results. Unmarked numbers belong to inactive results. No stated cut-off is given here; in the data, active means normalized growth mostly below about 0.91 (no sharp cut-off); inconclusive means no clear call, values can overlap the other calls; inactive means mostly above about 0.92.
# Experiment: chemical genetic growth profiling, strain panel (AID 1159580);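 further: tested at 20 µM; growth read once vehicle control cultures reached saturation at 30 °C; 1 = growth at the plate median or of vehicle wells; lower values mean less growth of the strain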
# Settings: S. cerevisiae deletion strains, growth OD
smiles,measurement,setting,value
CC(CCC(=O)O)[C@H]1CCC2C3CC[C@@H]4C[C@H](O)CC[C@]4(C)C3C=C[C@@]21C (some centres not stated),normalized growth,"locus YAL021C, strain ccr4, hits give low values",0.968
same,normalized growth,"locus YAL026C, strain drs2, hits give low values",0.907 (active)
same,normalized growth,"locus YAL030W, strain snc1, hits give low values",1.01
same,normalized growth,"locus YBL061C, strain skt5, hits give low values",1.01
same,normalized growth,"locus YBR009C, strain hhf1, hits give low values",0.964
same,normalized growth,"locus YBR023C, strain chs3, hits give low values",0.95
same,normalized growth,"locus YBR171W, strain sec66, hits give low values",0.976
same,normalized growth,"locus YBR231C, strain swc5, hits give low values",1.02
same,normalized growth,"locus YBR279W, strain paf1, hits give low values",0.972
same,normalized growth,"locus YCL011C, strain gbp2, hits give low values",0.994
same,normalized growth,"locus YCL016C, strain dcc1, hits give low values",0.962
same,normalized growth,"locus YCL061C, strain MRC1, hits give low values",0.989
same,normalized growth,"locus YCL069W, strain vba3, hits give low values",0.997
same,normalized growth,"locus YCR088W, strain abp1, hits give low values",1.02
same,normalized growth,"locus YDL005C, strain med2, hits give low values",0.992
same,normalized growth,"locus YDL040C, strain nat1, hits give low values",1.01
same,normalized growth,"locus YDR001C, strain nth1, hits give low values",1.01
same,normalized growth,"locus YDR069C, strain doa4, hits give low values",1
same,normalized growth,"locus YDR137W, strain rgp1, hits give low values",0.501 (active)
same,normalized growth,"locus YDR159W, strain sac3, hits give low values",0.948
same,normalized growth,"locus YDR195W, strain ref2",1.2 [resistant] (active)
same,normalized growth,"locus YDR297W, strain sur2, hits give low values",1
same,normalized growth,"locus YDR334W, strain swr1, hits give low values",0.991
same,normalized growth,"locus YDR335W, strain msn5, hits give low values",0.969
same,normalized growth,"locus YDR392W, strain spt3, hits give low values",0.485 (active)
same,normalized growth,"locus YEL003W, strain gim4, hits give low values",0.968
same,normalized growth,"locus YEL037C, strain rad23, hits give low values",0.995
same,normalized growth,"locus YEL061C, strain CIN8 (second series), hits give low values",1.01
same,normalized growth,"locus YER015W, strain faa2, hits give low values",1.01
same,normalized growth,"locus YER016W, strain bim1, hits give low values",0.999
same,normalized growth,"locus YER111C, strain swi4, hits give low values",1
same,normalized growth,"locus YER155C, strain BEM2 (second series), hits give low values",1.08
same,normalized growth,"locus YFR010W, strain ubp6, hits give low values",0.987
same,normalized growth,"locus YGL167C, strain pmr1, hits give low values",0.989
same,normalized growth,"locus YGL173C, strain kem1, hits give low values",0.812 (active)
same,normalized growth,"locus YGL227W, strain vid30, hits give low values",1.03
same,normalized growth,"locus YGL240W, strain doc1, hits give low values",0.982
same,normalized growth,"locus YGL253W, strain hxk2, hits give low values",0.955
same,normalized growth,"locus YHR013C, strain ard1, hits give low values",0.973
same,normalized growth,"locus YHR027C, strain rpn1, hits give low values",0.996
same,normalized growth,"locus YHR142W, strain chs7, hits give low values",0.839 (active)
same,normalized growth,"locus YJL092W, strain hpr5, hits give low values",0.986
same,normalized growth,"locus YJL095W, strain BCK1 (second series), hits give low values",1
same,normalized growth,"locus YJL115W, strain asf1, hits give low values",1.01
same,normalized growth,"locus YJL129C, strain trk1, hits give low values",0.879
same,normalized growth,"locus YJL154C, strain vps35, hits give low values",1.03
same,normalized growth,"locus YJL164C, strain tpk1, hits give low values",0.899 (active)
same,normalized growth,"locus YJL166W, strain qcr8, hits give low values",0.894 (active)
same,normalized growth,"locus YJL187C, strain SWE1, hits give low values",0.972
same,normalized growth,"locus YKL160W, strain elf1, hits give low values",0.881 (active)
same,normalized growth,"locus YKR026C, strain gcn3, hits give low values",1.03
same,normalized growth,"locus YKR091W, strain srl3, hits give low values",1.01
same,normalized growth,"locus YLL001W, strain dnm1, hits give low values",1
same,normalized growth,"locus YLL026W, hits give low values",1.01
same,normalized growth,"locus YLL041C, strain sdh2, hits give low values",1
same,normalized growth,"locus YLR027C, strain aat2, hits give low values",0.944
same,normalized growth,"locus YLR221C, strain rsa3, hits give low values",0.898 (active)
same,normalized growth,"locus YLR258W, strain gsy2, hits give low values",0.998
same,normalized growth,"locus YLR262C, strain YPT6 (second series), hits give low values",0.532 (active)
same,normalized growth,"locus YLR320W, strain mms22, hits give low values",0.742 (active)
same,normalized growth,"locus YLR342W, strain FKS1, hits give low values",0.968
same,normalized growth,"locus YLR357W, strain rsc2, hits give low values",1.13
same,normalized growth,"locus YLR370C, strain arc18, hits give low values",0.955
same,normalized growth,"locus YLR384C, strain iki3, hits give low values",1.03
same,normalized growth,"locus YML120C, strain ndi1, hits give low values",0.861 (active)
same,normalized growth,"locus YMR058W, strain fet3, hits give low values",0.869 (active)
same,normalized growth,"locus YMR125W, strain sto1, hits give low values",1.11 [resistant] (active)
same,normalized growth,"locus YMR129W, hits give low values",1.02
same,normalized growth,"locus YMR205C, strain PFK2, hits give low values",0.966
same,normalized growth,"locus YMR231W, strain pep5, hits give low values",0.963
same,normalized growth,"locus YNL071W, strain lat1, hits give low values",0.792 (active)
same,normalized growth,"locus YNL209W, strain ssb2, hits give low values",0.99
same,normalized growth,"locus YNL248C, strain rpa49, hits give low values",0.904
same,normalized growth,"locus YNL322C, strain KRE1 (second series), hits give low values",1.04
same,normalized growth,"locus YNR049C, strain mso1, hits give low values",1
same,normalized growth,"locus YOR001W, strain rrp6, hits give low values",0.86 (active)
same,normalized growth,"locus YOR070C, strain gyp1, hits give low values",0.9 (active)
same,normalized growth,"locus YOR080W, strain dia2, hits give low values",0.997
same,normalized growth,"locus YOR083W, strain WHI5, hits give low values",0.85 (active)
same,normalized growth,"locus YOR106W, strain vam3, hits give low values",0.842 (active)
same,normalized growth,"locus YOR265W, strain rbl2, hits give low values",1.01
same,normalized growth,"locus YOR270C, strain vph1, hits give low values",0.808
same,normalized growth,"locus YOR290C, strain snf2, hits give low values",0.83 (active)
same,normalized growth,"locus YPL051W, strain arl3, hits give low values",0.817 (active)
same,normalized growth,"locus YPL078C, strain atp4, hits give low values",0.834 (active)
same,normalized growth,"locus YPL106C, strain sse1, hits give low values",1.22 [resistant] (active)
same,normalized growth,"locus YPL240C, strain hsp82, hits give low values",0.997
